D3 ag: activates the human D3 dopamine receptor; P35462; max activation, %; actives 0.58% (n = 410,000); D3R DiscoveRx beta-arrestin cells, luminescence, 90 min; in the data active = max activation above about 30%; note: 0% is about no effect
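Cells at 1500/well, incubated overnight, then treated with pinned compounds (dopamine as control) for 90 min at 37 degrees C. DiscoveRx reagent added for 30 - 60 minutes at room temperature; luminescence read.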
DRD3 antagonist: D3 dopamine receptor (human) antagonism | D3R cells, DiscoveRx beta-arrestin luminescence, antagonist mode; active compounds read low | max response, negative = inhibition, % | actives 2.5% (n = 360,000); in the data active = max response below about -50%; inconclusive = no clear call, values can overlap the other calls; note: % is set by controls: 0 for no effect and ±100 for the full control effect
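Cells expressing the human receptor were seeded at 1500 cells/well, incubated overnight at 37 degrees C in 5% CO2, then exposed to library compounds with dopamine controls for 90 minutes at 37 degrees C before luminescent detection.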
B2AR arrestin: agonists driving beta-arrestin recruitment to human beta2-adrenergic receptor. beta-arrestin recruitment to beta2AR, cell-based reporter. Potency, µM (titrated, usually from 46.1 µM), without a hit: top-dose activation, actives largely listed as activators. actives 0.02% (n = 330,000). AID 492947; active = well fitted activation curve with a large enough effect; inconclusive = small, poorly fitted or top-dose-only effect;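 note: potency is the fitted concentration of half-maximal effect; 0% = DMSO controls and full agonism = EC100 isoproterenol or metaproterenol; nearly all actives have a fitted effect of over 65% in size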
TSHR antagonist: antagonists of human thyroid stimulating hormone receptor; P16473; TSHR-expressing cells, TSH-stimulated cAMP HTRF, 2 h; active compounds read low; activity change, negative = inhibition, % at 11.5 µM; actives 0.2% (n = 330,000);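 active = activity change below a set negative limit, meaning inhibition stronger than a set level, cut at about -70% in these data; inconclusive = activity change between two set negative limits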; note: % is set by controls: 0 for no effect and ±100 for the full control effect
Target sequence (P16473 whole entry, looked up): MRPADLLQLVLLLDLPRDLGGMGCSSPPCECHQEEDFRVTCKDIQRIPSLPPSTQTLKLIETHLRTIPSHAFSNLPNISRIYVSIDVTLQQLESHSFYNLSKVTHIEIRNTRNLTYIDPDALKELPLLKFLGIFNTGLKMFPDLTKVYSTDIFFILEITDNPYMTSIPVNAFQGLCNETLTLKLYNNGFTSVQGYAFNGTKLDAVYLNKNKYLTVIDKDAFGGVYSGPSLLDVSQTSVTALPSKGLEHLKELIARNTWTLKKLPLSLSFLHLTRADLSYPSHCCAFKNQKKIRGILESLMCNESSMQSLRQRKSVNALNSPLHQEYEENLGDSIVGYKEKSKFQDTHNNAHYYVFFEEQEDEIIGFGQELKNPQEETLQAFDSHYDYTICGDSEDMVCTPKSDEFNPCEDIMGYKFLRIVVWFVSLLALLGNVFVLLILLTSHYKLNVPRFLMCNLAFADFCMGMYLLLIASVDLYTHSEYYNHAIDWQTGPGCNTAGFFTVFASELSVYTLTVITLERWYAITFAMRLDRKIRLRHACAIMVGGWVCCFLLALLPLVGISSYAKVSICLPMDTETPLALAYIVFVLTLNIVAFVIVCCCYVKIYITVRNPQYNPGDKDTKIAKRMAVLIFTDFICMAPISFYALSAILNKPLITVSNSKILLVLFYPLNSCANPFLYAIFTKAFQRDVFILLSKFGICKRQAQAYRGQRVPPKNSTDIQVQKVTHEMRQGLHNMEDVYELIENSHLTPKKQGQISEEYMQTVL
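TSHR-expressing cells were treated with compounds, then stimulated with TSH at EC80 (4nM final) for 2 hours at 37 deg C. Cellular cAMP was measured by HTRF competition between lysate cAMP and cAMP-d2 for a cryptate-labelled anti-cAMP antibody.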
* hit, by the source's call; ? = inconclusive; . = not tested or not shown; ! = a repeat was not active. This is a sample that favours compounds with a hit; in the whole collection about 2.9% have one here.

SMILES	D3 ag	DRD3 antagonist	B2AR arrestin	TSHR antagonist
COc1cccc(N2CCN(C(=O)Cn3cnc4onc(-c5ccc(F)cc5)c4c3=O)CC2)c1	-5	.	.	.
CCn1c(SCC(=O)Nc2cc(Cl)ccc2OC)nc2c([nH]c3ccccc32)c1=O	0	.	.	.
COc1ccc(/C=C/c2ccc3cccc(O)c3n2)cc1Br	-15	?	0%	-1
CC(=O)Nc1cc(C(=O)N2CCCC2)ccc1Sc1ccc(C)cc1	41*	34	0%	-4
O=C(CC(c1cccs1)N1Cc2ccccc2C1=O)Nc1cccc(F)c1 (stereo not given)	-12	.	.	.
COc1cccc(NC(=O)COC(=O)c2c(F)cccc2Cl)c1	1	-62*	-1%	-9
COc1ccccc1/C=C/CN1CCN(c2ccccc2)CC1	19	-64*	0%	12
Cn1c(=O)c(C(=O)CCl)c(N)n(CC2CC2)c1=O	35*	0	-2%	11
Fc1ccccc1OCCCCN1CCCCC1	-19	-81*	0%	-10
COc1ccc(Cn2c(C(=O)O)c(CNCCc3cccs3)c3ccc(C)cc32)cc1	0	.	.	.
Cc1nccn1C[C@@H]1CCc2c(c3ccccc3n2C)C1=O	-38	-79*	0%	9
CCOc1ccc(C(=O)N2CCN(Cc3ccccc3)CC2)cc1	-19	?	0%	.
CCOC(=O)C1CCN(Cc2cnc(Oc3ccc(C(C)(C)C)cc3)s2)CC1	-1	-93*	0%	50
CN(CC(=O)Nc1ccc(Cl)c(Cl)c1)CC(=O)N1CCCCCC1	1	16	.	.
N#Cc1nc(-c2ccc(OCc3ccccc3)cc2)oc1N1CCOCC1	31*	-5	0%	3
CC(=O)N1CCC(C(=O)N2c3ccccc3N=C(c3ccc4c(c3)OCO4)C2C(=O)NCc2ccccc2)CC1 (stereo not given)	-5	7	.	.
Cc1ccccc1Cn1c(=O)n(Cc2ccc3c(c2)OCO3)c(=O)c2oc3ccccc3c21	-8	.	.	.
CCOC(=O)Cn1c(=O)oc2cc(S(=O)(=O)Nc3cc(OC)cc(OC)c3)ccc21	-4	.	.	.
CN(C)S(=O)(=O)N1CCN(c2ccnc3cc(Cl)ccc23)CC1	-3	-10	0%	-120*
O=P(c1ccccc1)(c1ccccc1)C(c1ccco1)N1CCOCC1 (stereo not given)	-28	-61*	0%	16
CCc1ccc(CNC(=O)C2CCCN(c3nnc(C)c4c(C)n(-c5ccc(OC)cc5)nc34)C2)cc1 (stereo not given)	31*	.	.	.
OC(c1ccccc1)C1CN(Cc2ccccc2)CCC1(O)c1ccccc1 (stereo not given)	-37	-59*	-1%	5
Cc1ccc(CNC(=O)Nc2nnc([C@@H]3C[C@H](O)[C@@H](CO)O3)s2)cc1	-15	-63*	.	.
Cc1ccccc1OCC(O)CN1CCN(CC(O)COc2ccccc2C)CC1 (stereo not given)	-18	-57*	0%	8
Cc1n[nH]c(=S)n1/N=C/c1ccccc1OCc1ccc(Cl)cc1Cl	31*	21	0%	-9
SMILES	D3 ag	DRD3 antagonist	B2AR arrestin	TSHR antagonist
COc1ccc(C(C)=O)cc1CSc1nc(Nc2ccc(F)c(F)c2)c2ccccc2n1	10	.	.	.
CN1CC[C@]2(CCN3CCc4c(oc5ccccc45)[C@@H]3C2)N(C)C1=O	-43	-58*	0%	-4
O=C(NCC1CCCO1)C(=O)NCC(c1ccco1)N1CCN(c2ccccc2F)CC1 (stereo not given)	51*	87	2%	-1
Cn1cnnc1SCC(=O)Nc1ccccc1	10	22	-1%	-1
Clc1ccccc1OCCCCN1CCCCC1	-25	-95*	0%	-14
O=C(/C=C/c1ccc(NC(=O)c2ccccc2-c2ccccc2C(=O)O)cc1)c1ccccc1	0	-3	0%	6
Cc1ccc(S(=O)(=O)c2ncccc2[N+](=O)[O-])cc1	-7	-90*	0%	2
Cc1ccc(S(=O)(=O)Nc2nncs2)cc1	-1	-60*	0%	-7
O=C(NC(c1ccc2c(c1)OCO2)c1ccccn1)C1CCN(CCOc2ccc(Cl)cc2Cl)CC1 (stereo not given)	-11	-75*	.	.
CCOC(=O)N1CCN(C(=O)COC(=O)c2ccc([N+](=O)[O-])cc2Cl)CC1	4	6	0%	-3
CN(C)CCOC(c1ccc(Cl)cc1)c1ccccn1 (stereo not given)	41*!	-2	0%	4
